Assay outcomes: PubChem, National Center for Advancing Translational Sciences (NCATS)
Hits are enriched below; roughly 14% of the tested compounds scored in any of these assays.
HCMV antiviral = inhibitors of human cytomegalovirus | HFF cells, HCMV-luciferase reporter, 72 h; hits give low values | activity change, negative = inhibition, % at 57.5 µM | 410,000 compounds, 4.5% hits | AID 1259415; in the data active = activity change below about -60%; inconclusive = no clear call, values can overlap the other calls; inactive = above about -39%
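Inhibition of viral replication was scored as loss of reporter luminescence in HFFs infected with HCMV-luciferase (MOI 1 PFU/cell) for 72 h; compounds tested at 2 doses, normalized to buffer and Salinomycin controls.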
HCV inhibitor = HCV inhibition. Huh7.5.1 HCVcc-Cre infection, luciferase reporter, 44 h. Potency, µM (top dose mostly 41.8 µM), inactives show top-dose activity change, negative = inhibition, most hits filed as inhibitors. 340,000 compounds, 3.4% hits. AID 651820; also: potency is read from the fitted curve at half-maximal effect
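Whole-lifecycle infectious HCVcc-Cre system; cells 1,000/well, compound then virus (~0.5 moi) added 4 h after plating, 44 h culture. Luciferase read 15 sec following 15 min substrate incubation, room temp.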
Marburg entry inh = Marburg virus entry inhibition; 300,000 compounds, 1.8% hits; Marburg virus pseudotyped entry inhibition, cell reporter; Potency, µM (series often up to 37.8 µM), inactives show top-dose activity change, negative = inhibition, usual class: inhibitors; AID 540276; calls by dose curve; tested in HEK293 cells; also: potency is read from the fitted curve at half-maximal effect
Lassa entry inh = inhibitors of Lassa virus binding or cell entry; Potency, µM (series often up to 37.9 µM), for the others: at the top dose activity change, negative = inhibition, most hits filed as inhibitors; 300,000 compounds, 1.2% hits; Lassa virus pseudotype entry inhibition, cell reporter; calls by dose curve; tested in HEK293 cells; also: potency is read from the fitted curve at half-maximal effect; nearly all actives have a fitted effect of over 50% in size
Pf growth 48h = P. falciparum growth inhibition at 48 hours (one generation). P. falciparum luciferase growth in erythrocytes, 48 h. Potency, µM (series often up to 28.7 µM), without a hit: top-dose activity change, negative = inhibition, hits mostly inhibitors. 310,000 compounds, 5.9% hits. AID 504832; also: potency is read from the fitted curve at half-maximal effect
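Parasite viability was followed by luminescence of a genomically integrated firefly luciferase. Cultures held 0.1% parasitemia at 2% hematocrit (final), incubated under 5% CO2 at 37 C.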
Pf growth 96h = P. falciparum growth inhibition at 96 hours. P. falciparum luciferase reporter growth, 96 h. Potency, µM (titrated, usually from 28.7 µM), for the others: at the highest dose activity change, negative = inhibition, actives largely listed as inhibitors. 320,000 compounds, 6.9% hits. AID 504834; also: potency is read from the fitted curve at half-maximal effect
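P. falciparum expressing integrated firefly luciferase grown in erythrocytes (2% hematocrit, 0.05% parasitemia final) with compounds for 96 hours at 37 C, 5% CO2. Growth inhibition read as loss of luminescence after adding luciferase detection reagent.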
* marks the source's active call; other numbers are inactive results; ? = inconclusive; · = not tested or not shown; [ ] = dose if it differs, or a comment. Unless noted, calls follow the shape of the dose curve; as a rule, active = well fitted inhibition curve with a large enough effect; inconclusive = small, poorly fitted or top-dose-only effect, or another doubt; inactive = no such curve, though single readings can be large or run the other way. % is scaled to controls: 0 for no effect and ±100 for the full control effect.

SMILES | HCMV antiviral | HCV inhibitor | Marburg entry inh | Lassa entry inh | Pf growth 48h | Pf growth 96h
Cc1ccc(-n2nc3ccc(N)cc3n2)cc1 | 63 | ? | ? | 11µM* | 58% | 22%
COc1ccc(OC)c(C(=O)NC2CC(C)(C)Cc3c2cnn3-c2ccccc2)c1 (centres undefined) | -77* | 13µM* | · | · | ? | 4%
CCN(Cc1cc2cc(OC)ccc2[nH]c1=O)C(=O)c1ccncc1 | 14 | 14% | -6% | 7% | 9% | 9.3µM*
CCOC(=O)c1[nH]c(C)c(C(=O)OCCOc2cccc(C)c2)c1C | -16 | ? | ? | -24% | 7.4µM* | 2.6µM*
CC(C)c1ccc(NC(=O)c2ccc(F)c(S(=O)(=O)N3CCN(c4ccccc4F)CC3)c2)cc1 | -37 | · | · | 20%[46.1 µM] | · | ·
COc1ccccc1N1CCN(C(=O)c2cc3c(C)nc4ccccc4c3o2)CC1 | -61* | 6.3µM* | ? | 11µM* | ? | 11%
Cc1cccc(NC(=O)c2cc3n(n2)C(C(F)(F)F)CC(c2ccc4c(c2)OCO4)N3)c1 (centres undefined) | 3 | ? | ? | ? | ? | ?
COC(=O)C1=C(C)N(Cc2ccccc2)C(=NCC2CC2)NC1c1ccc(Br)cc1 (centres undefined) | · | · | -10%[14.2 µM] | · | · | ·
C/C(=N\NC1=NCCN1)c1ccc(N)c([N+](=O)[O-])c1 | 24 | ? | ? | ? | 2.1µM* | ?
Nc1nccc(-c2c(-c3ccc(F)cc3)nn3cc(C(F)(F)F)ccc23)n1 | · | · | · | 19% | · | ·
COc1ccc(CNc2nc3ccccc3s2)cc1OC | 63 | 11µM* | ? | -20%[46.1 µM] | 106% | ?
CCOC(=O)N1CCN(C(=O)C2CCCN(S(=O)(=O)c3c(C)cc(C)cc3C)C2)CC1 (centres undefined) | -9 | · | -11% | ? | ? | 10µM*
COc1ccc(CC(=O)OCC(=O)c2ccc(F)cc2)cc1 | -35 | 0% | 0% | -6% | · | ·
Cc1sc2nc(CSCC(=O)Nc3ccccc3C#N)[nH]c(=O)c2c1C | 47 | 27% | -18% | 3% | -8% | 5.2µM*
Cc1cc(C)c2[nH]c(=O)c(C(c3nnnn3C(C)(C)C)N(Cc3ccco3)CC3CCCO3)cc2c1 (centres undefined) | 16 | -8% | ? | -2% | · | 1.9µM*
Cc1cc(C)c(C#N)c(Sc2nnnn2-c2ccccc2)n1 | -28 | 14% | · | · | -3% | 2.3µM*
O=C(CSc1nnc(COc2ccccc2Cl)o1)NC(=O)NC1CCCC1 | 16 | 2% | ? | -4% | 30% | 12µM*
O=C(N/N=C/c1cc(Cl)ccc1O)c1ccccc1Br | -100* | ? | · | · | 3.7µM* | ?
O=C(N/N=C/c1cc(Cl)ccc1O)c1cccnc1 | ? | 5µM* | ? | ? | 3.3µM* | ?
Cc1ccccc1Cn1cc(/C=N/n2cnnc2)c2ccccc21 | 7 | -7% | ? | ? | ? | 11%
COc1ccc(OC)c(CNC(=O)C(C)n2c(C)c3cnn(-c4ccccc4)c(=O)c3c2C)c1 (centres undefined) | -11 | · | 24%[46.1 µM] | 23%[46.1 µM] | · | ·
COC(=O)C[C@@H]1C=C[C@@H](NS(=O)(=O)c2ccccc2OC)[C@@H](CO)O1 | -16 | · | · | · | · | ·
C/C(=N\OC(=O)c1c(-c2c(F)cccc2Cl)noc1C)c1nccs1 | 18 | -4% | -23%[46.1 µM] | -7%[46.1 µM] | 21% | ?
NS(=O)(=O)c1cccc(NC(=O)C(Cc2ccccc2)NC(=O)c2ccccc2)c1 (centres undefined) | 14 | ? | 2%[46.1 µM] | -5% | 20% | -6%
COc1ccc(S(=O)(=O)N2CCCCCC2)cc1NC(=O)c1c2c(nc3ccccc13)CCN(Cc1ccccc1)C2 | -27 | ? | ? | -14% | 1.5µM* | 1.5µM*
Cc1noc(C)c1COc1ccccc1C(=O)NCCOc1ccccc1F | 2 | ? | · | · | -11% | -38%
O=C(CCNS(=O)(=O)c1ccc(Cl)cc1)N1CCOCC1 | -7 | -7% | 12% | 11% | 5% | ?
CCCN1CCC(=O)N([C@H](COc2ccccc2)CC(C)C)CC1 | 11 | 22% | · | · | 9% | -2%
